The sample as a whole holds a higher share of hits than the screen did.
HT1080 IDH1KD tx – toxicity to HT-1080 IDH1 knockdown cells (counter line). 2% of 360,000 active. AID 686971. Potency, µM (highest dose often 46.1 µM), usual class: cytotoxic. HT-1080 IDH1 knockdown viability, ATP luminescence, 48 h
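% activity derives from luminescence (CellTiter-Glo), normalised to DMSO and no-cell wells. HT-1080-IDH1KD cells, 750/well, had 48 h compound exposure at 37 °C.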
DT40 TDP1 CPT – DT40-hTDP1 cell growth loss with CPT; chicken DT40 Tdp1-/-;hTDP1 cells + 20 nM CPT, ATP luminescence, 48 h; Potency, µM (top dose mostly 46.2 µM), hits mostly inhibitors; 12% of 420,000 active; further: nearly all actives have a fitted effect of over 55% in size
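Chicken DT40 Tdp1-/- cells complemented with human TDP1, 400 cells/well, exposed to compounds plus 20 nM camptothecin for at least 48 h at 37 C; viability read as ATP content by CellTiter-Glo luminescence.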
IL1B secr inh – blocks inflammasome-driven IL-1 beta release | THP-1 LPS/ATP IL-1B secretion, AlphaLISA, 16 h; hits give low values | activity change, % at 57.5 µM | 4.7% of 360,000 active; in the data active means activity change below about -50%; inconclusive means mostly about -30% to -49%
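Secreted IL-1B measured by AlphaLISA bead assay after 16 h compound exposure of THP-1 cells; compounds (final up to 57.5 uM) added 1 h before LPS (250 ng/mL) and ATP (1.25 mM) stimulation; lower signal means less secretion.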
ALOX12 inh – blocks human arachidonate 12S-lipoxygenase | AID 1671190 | 1.1% of 580,000 active | P18054 | purified 12hLO, xylenol orange hydroperoxide absorbance | Potency, µM (doses to about 108 µM), usual class: inhibitors
Target sequence (P18054 whole entry, looked up): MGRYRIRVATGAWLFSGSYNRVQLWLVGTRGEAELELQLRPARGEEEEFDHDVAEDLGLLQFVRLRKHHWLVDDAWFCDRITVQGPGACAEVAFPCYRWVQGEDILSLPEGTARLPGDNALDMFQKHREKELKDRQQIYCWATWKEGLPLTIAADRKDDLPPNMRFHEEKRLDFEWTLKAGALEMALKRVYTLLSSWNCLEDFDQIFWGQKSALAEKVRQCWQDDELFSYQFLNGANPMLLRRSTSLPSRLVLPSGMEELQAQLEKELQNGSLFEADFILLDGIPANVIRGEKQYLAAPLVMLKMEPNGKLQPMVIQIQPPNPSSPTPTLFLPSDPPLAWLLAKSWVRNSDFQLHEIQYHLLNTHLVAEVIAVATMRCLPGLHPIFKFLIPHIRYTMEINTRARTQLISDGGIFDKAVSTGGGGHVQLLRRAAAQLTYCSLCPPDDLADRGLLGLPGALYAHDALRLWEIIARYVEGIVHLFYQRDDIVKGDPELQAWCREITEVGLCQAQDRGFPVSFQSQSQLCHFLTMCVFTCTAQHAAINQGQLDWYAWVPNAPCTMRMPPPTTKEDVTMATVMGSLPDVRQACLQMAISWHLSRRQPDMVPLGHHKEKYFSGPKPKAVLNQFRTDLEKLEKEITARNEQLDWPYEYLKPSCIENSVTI
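Hydroperoxide product was detected by ferrous iron/xylenol orange as the 573 to 405 nm absorbance ratio. Arachidonic acid at 40 uM (final) was turned over for 30 min at room temperature by 150 nM human 12hLO, pH 7.0 Hepes buffer, after 15 min compound preincubation.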
TDP1 cell noCPT – qHTS for Inhibitors of human tyrosyl-DNA phosphodiesterase 1 (TDP1): qHTS in cells in absence of CPT; 15% of 420,000 active; Potency, µM (highest dose often 46.2 µM), hits mostly inhibitors; AID 686978, 2013; DT40 Tdp1-/- hTDP1 cells, no CPT, ATP luminescence, 48 h; further: nearly all actives have a fitted effect of over 55% in size
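Camptothecin absent (DMSO only). Human TDP1-complemented DT40 knockout cells, 400 cells/well, 37 °C for minimum 48 hr; ATP measured via CellTiter-Glo, 30 min dark incubation, luminescence.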
HT1080-NT tox – kills 2HG-producing HT-1080-NT fibrosarcoma cells; 1.6% of 360,000 active; AID 686970; HT-1080-NT fibrosarcoma viability, CellTiter-Glo ATP luminescence, 48 h; Potency, µM (highest dose often 46.1 µM), most hits filed as cytotoxic;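 further: NT is the 2HG producing partner of a matched IDH1 knockdown line; nearly all actives have a fitted effect of over 55% in size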
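A 48-hour cytotoxicity screen used HT-1080-NT cells plated 2 hours before compound delivery. ATP-based CellTiter-Glo luminescence measured viability, normalized to DMSO and no-cell controls.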
A number is an active result. Unless noted, the call rests on the fitted dose curve; in most records, active means well fitted curve in the direction sought with a large enough effect; inconclusive means small, poorly fitted or top-dose-only effect, or another doubt; inactive means no such curve, though single readings can be large; an effect the other way counts as inactive or inconclusive.

Results for CC(C)(C)c1ccc(C(=O)Nc2ccc(Oc3cccnc3)nc2)cc1 ?
HT1080 IDH1KD tx: inconclusive; DT40 TDP1 CPT: inconclusive; IL1B secr inh: -73.4; ALOX12 inh: inactive; TDP1 cell noCPT: 13µM; HT1080-NT tox: inactive

Results for CC#CCn1cc2c3c(cccc31)[C@H](CC(C)C)N[C@H](C(=O)NCCN(C)C)C2 ?
ALOX12 inh: inactive

Results for COc1ccc(C(=O)NC(=S)Nc2ccc(N3CCOCC3)cc2)cc1Cl ?
HT1080 IDH1KD tx: inactive; DT40 TDP1 CPT: inconclusive; IL1B secr inh: inactive; ALOX12 inh: 16µM; TDP1 cell noCPT: 21µM; HT1080-NT tox: inactive

How did CCN(CC)CC(=O)N1c2ccccc2Sc2ccccc21 do in these assays?
HT1080 IDH1KD tx: inactive; DT40 TDP1 CPT: inconclusive; IL1B secr inh: inactive; ALOX12 inh: inactive; TDP1 cell noCPT: inactive; HT1080-NT tox: inactive

How did CCn1cnc2cc(NCc3cccs3)ccc21 do in these assays?
HT1080 IDH1KD tx: inactive; DT40 TDP1 CPT: inactive; IL1B secr inh: inactive; ALOX12 inh: inactive; TDP1 cell noCPT: inactive; HT1080-NT tox: inactive

How did O=C(c1cc(-c2ccc(Cl)cc2)on1)N(Cc1cccc(F)c1)Cc1ccco1 do in these assays?
DT40 TDP1 CPT: inconclusive; ALOX12 inh: inactive; TDP1 cell noCPT: 18µM

What do the screens show for `COc1ccc(-c2cn3c(n2)sc2cc(C(=O)NCCC4=CCCCC4)ccc23)cc1`?
DT40 TDP1 CPT: inconclusive; ALOX12 inh: inactive; TDP1 cell noCPT: 13µM

How did CN(C(=O)/C=C/c1ccccc1)C1CCCCC1 do in these assays?
HT1080 IDH1KD tx: inactive; DT40 TDP1 CPT: inactive; IL1B secr inh: -51.1; ALOX12 inh: inactive; TDP1 cell noCPT: inactive; HT1080-NT tox: inactive

How did CC(C)C1C(C#N)=C(N)Oc2n[nH]c(-c3cccs3)c21 (stereo not given) do in these assays?
HT1080 IDH1KD tx: inactive; DT40 TDP1 CPT: inactive; IL1B secr inh: inactive; ALOX12 inh: inconclusive; TDP1 cell noCPT: inactive; HT1080-NT tox: inactive

What do the screens show for `CCOC(=O)Nc1ccc(S(=O)(=O)N2CCC(c3nc4ccccc4[nH]3)CC2)cc1`?
HT1080 IDH1KD tx: inactive; DT40 TDP1 CPT: inconclusive; IL1B secr inh: inconclusive; ALOX12 inh: inactive; TDP1 cell noCPT: inconclusive; HT1080-NT tox: inactive

How did O=C(C(=O)N1CCCC1)c1c(-c2ccccc2)[nH]c2ccccc12 do in these assays?
HT1080 IDH1KD tx: inactive; DT40 TDP1 CPT: inactive; IL1B secr inh: inactive; ALOX12 inh: inactive; TDP1 cell noCPT: inactive; HT1080-NT tox: inactive

What do the screens show for `COc1ccc(N2CCC(CNC(=O)Nc3ccc(Cl)cc3)C2)cc1` (stereo not given)?
HT1080 IDH1KD tx: inactive; DT40 TDP1 CPT: inconclusive; IL1B secr inh: inactive; ALOX12 inh: inconclusive; TDP1 cell noCPT: 18.4µM; HT1080-NT tox: inactive

What do the screens show for `C[C@H]1COc2cc(N3CCN(Cc4ccccc4F)CC3)ccc2S(=O)(=O)N1`?
HT1080 IDH1KD tx: inactive; DT40 TDP1 CPT: inactive; IL1B secr inh: inactive; ALOX12 inh: inconclusive; TDP1 cell noCPT: inactive; HT1080-NT tox: inactive

Results for CS(=O)(=O)c1ccccc1C(=O)Nc1ccc(N2CCOCC2)cc1 ?
ALOX12 inh: inactive

How did Cc1cc(C)nc(NC(N)=NC(C)c2ccccc2)n1 (stereo not given) do in these assays?
HT1080 IDH1KD tx: inactive; DT40 TDP1 CPT: inconclusive; IL1B secr inh: inconclusive; ALOX12 inh: inactive; TDP1 cell noCPT: 16µM; HT1080-NT tox: inconclusive

Results for Cc1cccc(NC(=O)c2cc(-c3ccc(C)o3)nc3ccccc23)c1 ?
ALOX12 inh: 10µM

What do the screens show for `COc1ccccc1Nc1c2c(nc3ccc(NC(=O)c4cccc(OC)c4OC)cc13)CCCC2`?
DT40 TDP1 CPT: 5.8µM; ALOX12 inh: inconclusive; TDP1 cell noCPT: 13µM
